Laboratory results reported in PubChem BioAssay (NCI).
The panel holds about 83,000 compounds, 20% with a hit somewhere; the sample as a whole holds those more often.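 A percent growth of 40 corresponds to 60% growth inhibition; 0 means no net growth; -100 means all cells died. Active threshold: below 10.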 The source made the active and inactive calls.

Assays:
Assay in all cases: NCI-60 one-dose screen, 48 h (100 = growth as untreated, 0 = no growth, -100 = all killed)
Conditions in all cases: 10 µM
RPMI-8226 leukemia = system: RPMI-8226 leukemia
OVCAR-8 ovarian = system: OVCAR-8 ovarian
OVCAR-5 ovarian = system: OVCAR-5 ovarian
OVCAR-4 ovarian = system: OVCAR-4 ovarian
SK-OV-3 ovarian = system: SK-OV-3 ovarian
IGROV1 ovarian = system: IGROV1 ovarian
OVCAR-3 ovarian = system: OVCAR-3 ovarian
HS 578T breast = system: HS 578T breast
NCI/ADR-RES ovarian = system: NCI/ADR-RES ovarian
T-47D breast = system: T-47D breast
BT-549 breast = system: BT-549 breast
MDA-MB-435 melanoma = system: MDA-MB-435 melanoma
SW-620 colon = system: SW-620 colon
MCF7 breast = system: MCF7 breast
HCT-116 colon = system: HCT-116 colon
HCC-2998 colon = system: HCC-2998 colon
KM12 colon = system: KM12 colon

Measured: growth

N=c1c2c(-c3ccccc3)c(-c3ccccc3)n(Cc3ccccc3)c2ncn1CCCO
inactive: RPMI-8226 leukemia 18.7% | OVCAR-8 ovarian 32.5% | OVCAR-5 ovarian 55.6% | OVCAR-4 ovarian 35.7% | SK-OV-3 ovarian 70.7% | HS 578T breast 46% | NCI/ADR-RES ovarian 42.9% | T-47D breast 65.9% | BT-549 breast 88.5% | MDA-MB-435 melanoma 34.2% | SW-620 colon 21.6% | HCT-116 colon 13.3% | HCC-2998 colon 64.3% | KM12 colon 29.9%
active: IGROV1 ovarian 8.33% | OVCAR-3 ovarian 8.78% | MCF7 breast 2.77%

Nc1nc(N)c(NC(=O)CNc2ccc(C(=O)O)cc2)c(N)n1
inactive: RPMI-8226 leukemia 98% | OVCAR-8 ovarian 105% | OVCAR-5 ovarian 108% | OVCAR-4 ovarian 104% | SK-OV-3 ovarian 107% | IGROV1 ovarian 118% | OVCAR-3 ovarian 118% | HS 578T breast 103% | NCI/ADR-RES ovarian 123% | T-47D breast 94.6% | BT-549 breast 116% | MDA-MB-435 melanoma 105% | SW-620 colon 105% | MCF7 breast 91.3% | HCT-116 colon 113% | HCC-2998 colon 107% | KM12 colon 114%

O=C(N/N=C\c1cc(Cl)ccc1[N+](=O)[O-])c1ccco1
inactive: RPMI-8226 leukemia 109% | OVCAR-8 ovarian 101% | OVCAR-5 ovarian 118% | OVCAR-4 ovarian 105% | SK-OV-3 ovarian 130% | IGROV1 ovarian 127% | OVCAR-3 ovarian 107% | HS 578T breast 100% | NCI/ADR-RES ovarian 100% | T-47D breast 83.7% | BT-549 breast 101% | MDA-MB-435 melanoma 100% | SW-620 colon 102% | MCF7 breast 57% | HCT-116 colon 113% | HCC-2998 colon 103% | KM12 colon 102%

O=C(CCCCC(=O)Nc1ccc2c(c1)/C(=C/c1ccc[nH]1)C(=O)N2)NO
active: T-47D breast 0.269%
inactive: RPMI-8226 leukemia 96.3% | OVCAR-8 ovarian 69.4% | OVCAR-5 ovarian 100% | OVCAR-4 ovarian 56.6% | SK-OV-3 ovarian 73.6% | IGROV1 ovarian 95.5% | OVCAR-3 ovarian 36.9% | HS 578T breast 72.4% | NCI/ADR-RES ovarian 93.8% | BT-549 breast 97.1% | MDA-MB-435 melanoma 74.8% | SW-620 colon 83.9% | MCF7 breast 61.9% | HCT-116 colon 88.3% | HCC-2998 colon 101% | KM12 colon 78%

O=C(Nc1ccc(OS(=O)(=O)c2ccccc2)cc1)C12CC3CC(CC(C3)C1)C2
active: SW-620 colon 5.02%
inactive: RPMI-8226 leukemia 18.8% | OVCAR-8 ovarian 63% | OVCAR-5 ovarian 68% | OVCAR-4 ovarian 58.9% | SK-OV-3 ovarian 74% | IGROV1 ovarian 75.1% | OVCAR-3 ovarian 63.9% | HS 578T breast 63.1% | NCI/ADR-RES ovarian 52.5% | T-47D breast 27% | BT-549 breast 25.8% | MDA-MB-435 melanoma 72.6% | MCF7 breast 32% | HCT-116 colon 32.8% | HCC-2998 colon 26.1% | KM12 colon 28.4%

COc1ccc(-c2cc(/C=C3\C(=O)Nc4ccc(Cl)cc43)[nH]n2)cc1OC
inactive: RPMI-8226 leukemia 68.6% | OVCAR-8 ovarian 81.4% | OVCAR-5 ovarian 101% | OVCAR-4 ovarian 19% | SK-OV-3 ovarian 94.6% | IGROV1 ovarian 66.8% | OVCAR-3 ovarian 104% | HS 578T breast 87.8% | NCI/ADR-RES ovarian 91.5% | T-47D breast 72.2% | BT-549 breast 99.7% | MDA-MB-435 melanoma 91.5% | SW-620 colon 97.1% | MCF7 breast 63.1% | HCT-116 colon 73.2% | HCC-2998 colon 103% | KM12 colon 29.3%

COc1ccc(-c2nc3ccccn3c2-c2nnc(-c3cc(OC)c(OC)c(OC)c3)o2)cc1
inactive: RPMI-8226 leukemia 75.1% | OVCAR-8 ovarian 35.5% | OVCAR-5 ovarian 82.7% | OVCAR-4 ovarian 64.8% | SK-OV-3 ovarian 44.3% | IGROV1 ovarian 87% | OVCAR-3 ovarian 40.4% | HS 578T breast 82.2% | NCI/ADR-RES ovarian 63.7% | T-47D breast 48% | BT-549 breast 42.7% | MDA-MB-435 melanoma 96.2% | SW-620 colon 74.9% | MCF7 breast 63.4% | HCT-116 colon 32.1% | HCC-2998 colon 85.4% | KM12 colon 65%

CCCCC(CCCCCC(CCCC)NCc1ccc2c(c1)OCO2)NCc1ccc2c(c1)OCO2 (stereo unspecified)
active: RPMI-8226 leukemia -59.2% | OVCAR-8 ovarian -83.2% | OVCAR-5 ovarian -100% | OVCAR-4 ovarian -98.9% | SK-OV-3 ovarian -100% | IGROV1 ovarian -100% | OVCAR-3 ovarian -100% | HS 578T breast -67.7% | NCI/ADR-RES ovarian -99% | T-47D breast -76.6% | BT-549 breast -65.7% | MDA-MB-435 melanoma -82.4% | SW-620 colon -100% | MCF7 breast -100% | HCT-116 colon -100% | HCC-2998 colon -100% | KM12 colon -100%

CC(=O)N(C)c1ccc(Nc2ccc(Nc3ccc(N(C)C(C)=O)cc3)c3c2C(=O)c2ccccc2C3=O)cc1
inactive: RPMI-8226 leukemia 53.5% | OVCAR-8 ovarian 71.2% | OVCAR-5 ovarian 97.1% | OVCAR-4 ovarian 63.7% | SK-OV-3 ovarian 78.2% | IGROV1 ovarian 32.6% | OVCAR-3 ovarian 78.7% | HS 578T breast 58.3% | NCI/ADR-RES ovarian 86% | T-47D breast 54.7% | BT-549 breast 84.4% | MDA-MB-435 melanoma 101% | SW-620 colon 84.1% | MCF7 breast 52% | HCT-116 colon 73.5% | HCC-2998 colon 89.6% | KM12 colon 71.1%

CN(C)CCS(=O)(=O)CCN(C)C
inactive: RPMI-8226 leukemia 108% | OVCAR-8 ovarian 99.5% | OVCAR-5 ovarian 105% | OVCAR-4 ovarian 120% | SK-OV-3 ovarian 98.8% | IGROV1 ovarian 119% | OVCAR-3 ovarian 110% | HS 578T breast 98.9% | NCI/ADR-RES ovarian 105% | T-47D breast 111% | BT-549 breast 101% | MDA-MB-435 melanoma 116% | SW-620 colon 94.5% | MCF7 breast 107% | HCT-116 colon 96.9% | HCC-2998 colon 102% | KM12 colon 99.6%

COC(=O)C(C(C[N+](=O)[O-])c1ccccc1)=P(c1ccccc1)(c1ccccc1)c1ccccc1 (stereo unspecified)
active: RPMI-8226 leukemia -28.2% | HCT-116 colon 4.02%
inactive: OVCAR-8 ovarian 93.4% | OVCAR-5 ovarian 96.5% | OVCAR-4 ovarian 98.3% | SK-OV-3 ovarian 95.7% | IGROV1 ovarian 66% | OVCAR-3 ovarian 89.5% | HS 578T breast 110% | NCI/ADR-RES ovarian 103% | T-47D breast 83.9% | BT-549 breast 93% | MDA-MB-435 melanoma 49.5% | SW-620 colon 69.8% | MCF7 breast 30.2% | HCC-2998 colon 101% | KM12 colon 88.3%

Cc1cc(N(CCCNc2ccnc3cc(Cl)ccc23)Cc2ccc3c(c2)OCO3)nc(N2CCOCC2)n1
active: RPMI-8226 leukemia -29.6% | OVCAR-3 ovarian -6.27% | T-47D breast 0.442% | MDA-MB-435 melanoma -13.6% | HCT-116 colon 3.52%
inactive: OVCAR-8 ovarian 31.7% | OVCAR-5 ovarian 77.4% | OVCAR-4 ovarian 23.1% | SK-OV-3 ovarian 90.5% | IGROV1 ovarian 10.9% | HS 578T breast 34.3% | NCI/ADR-RES ovarian 46.9% | BT-549 breast 12.3% | SW-620 colon 11.7% | MCF7 breast 31.9% | HCC-2998 colon 25.7% | KM12 colon 40.6%

CNc1ncc(-c2ccc(C(F)(F)F)cc2)c(NC2CCCCCC2)n1
inactive: RPMI-8226 leukemia 32.1% | OVCAR-8 ovarian 84.2% | OVCAR-5 ovarian 88.8% | OVCAR-4 ovarian 70.1% | SK-OV-3 ovarian 83% | IGROV1 ovarian 63.9% | OVCAR-3 ovarian 78.2% | HS 578T breast 99.6% | NCI/ADR-RES ovarian 65.2% | T-47D breast 45.8% | BT-549 breast 90.9% | MDA-MB-435 melanoma 89.8% | SW-620 colon 77.4% | MCF7 breast 67.6% | HCT-116 colon 56% | HCC-2998 colon 91.1% | KM12 colon 74.1%

COc1ccc2c(c1OC)O/C(=C\c1ncc([N+](=O)[O-])n1C)C2=O
inactive: RPMI-8226 leukemia 34.9% | OVCAR-5 ovarian 53.7% | OVCAR-4 ovarian 78.9% | SK-OV-3 ovarian 24.8% | HS 578T breast 46.5% | NCI/ADR-RES ovarian 15.1% | T-47D breast 94.8% | MCF7 breast 28.9% | HCC-2998 colon 34.6% | KM12 colon 43.1%
active: OVCAR-8 ovarian -18.2% | IGROV1 ovarian -14.8% | OVCAR-3 ovarian -24.2% | BT-549 breast -41.3% | MDA-MB-435 melanoma -76.4% | SW-620 colon -21.2% | HCT-116 colon 4.48%

COc1cc(/C=C2\CCCC3=C2N=C2SC=NN2C3c2cc(OC)c(OC)c(OC)c2)cc(OC)c1OC (stereo unspecified)
inactive: OVCAR-5 ovarian 91.9% | OVCAR-4 ovarian 47% | SK-OV-3 ovarian 57.4% | IGROV1 ovarian 29% | OVCAR-3 ovarian 29.3% | HS 578T breast 42.8% | NCI/ADR-RES ovarian 18.5% | T-47D breast 61.4% | BT-549 breast 37.9% | SW-620 colon 18.5% | MCF7 breast 27.4%
active: RPMI-8226 leukemia -22.5% | OVCAR-8 ovarian 9.84% | MDA-MB-435 melanoma -13.2% | HCT-116 colon -23.5% | HCC-2998 colon 4.77% | KM12 colon -23.5%

CCCCN(CCCC)c1cc(C(=O)CCCCCN)c2ccccc2n1
inactive: OVCAR-5 ovarian 105% | OVCAR-4 ovarian 100% | SK-OV-3 ovarian 101% | HS 578T breast 96% | NCI/ADR-RES ovarian 71.6% | T-47D breast 92.9% | BT-549 breast 68.2% | SW-620 colon 39.8% | MCF7 breast 40%
active: RPMI-8226 leukemia -67.9% | OVCAR-8 ovarian 9.35% | IGROV1 ovarian -73.6% | OVCAR-3 ovarian -96.9% | MDA-MB-435 melanoma -52.1% | HCT-116 colon -95.6% | HCC-2998 colon -31.4% | KM12 colon -93.3%

CCCCCCN1C(=O)C2=C(c3ccc(Cl)cc3)Nc3c(c(C)nn3-c3ccccc3)C2c2ccccc21 (stereo unspecified)
inactive: RPMI-8226 leukemia 81.2% | OVCAR-8 ovarian 92.5% | OVCAR-5 ovarian 100% | OVCAR-4 ovarian 90.5% | SK-OV-3 ovarian 95.9% | IGROV1 ovarian 100% | OVCAR-3 ovarian 92.7% | HS 578T breast 118% | NCI/ADR-RES ovarian 97.8% | T-47D breast 84.5% | BT-549 breast 102% | MDA-MB-435 melanoma 89.8% | SW-620 colon 111% | MCF7 breast 77.8% | HCT-116 colon 87.9% | HCC-2998 colon 92.1% | KM12 colon 107%

COc1ccc(-c2nn(-c3cccc(NC(=O)Nc4ccc(Cl)c(C(F)(F)F)c4)c3)cc2-c2ccncc2)cc1Cl
inactive: OVCAR-5 ovarian 39.8% | OVCAR-4 ovarian 21.7% | SK-OV-3 ovarian 16.7% | IGROV1 ovarian 15.7% | HS 578T breast 33.8% | BT-549 breast 11.2% | SW-620 colon 17.7% | HCC-2998 colon 37.7%
active: RPMI-8226 leukemia -19.2% | OVCAR-8 ovarian 1.48% | OVCAR-3 ovarian -2.03% | NCI/ADR-RES ovarian 9.26% | T-47D breast -6.17% | MDA-MB-435 melanoma -24.3% | MCF7 breast 1.57% | HCT-116 colon 8.61% | KM12 colon 4%
